# PubChem BioAssay (NCATS)
# Results filed as inconclusive are left out. Unmarked numbers belong to inactive results. Activity calls are given as the source filed them. The call rests on the fitted dose curve; in most records, active means well fitted curve in the direction sought with a large enough effect; inconclusive means small, poorly fitted or top-dose-only effect, or another doubt; inactive means no such curve, though single readings can be large; an effect the other way counts as inactive or inconclusive.
# Columns and labels:
# [1] = Quantitative High-Throughput drug screen in 47 multiple myeloma cell lines against the NCATS MIPE library collection: KMS26_JCRB cell viability assay (AID 1918975); further: nearly all actives have a fitted effect of over 45% in size
# How it was run: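 Viability readout: CellTiter-Glo luminescence following 5 min room-temperature incubation with reagent. Prior exposure: 48 h, 37C, humidified 5% CO2, 500 cells per well.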
# [2] = Quantitative High-Throughput drug screen in 47 multiple myeloma cell lines against the NCATS MIPE library collection: MMM1_PLB cell viability assay (AID 1918976); further: nearly all actives have a fitted effect of over 35% in size
# How it was run: (§1)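 Viability after 48 h drug exposure was measured as ATP-dependent luminescence. Cells, 500 per well, sat at 37 °C under 5% CO2; DMSO wells set 100%, media-only wells 0%.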
# [3] = Quantitative High-Throughput drug screen in 47 multiple myeloma cell lines against the NCATS MIPE library collection: MM1S_ATCC cell viability assay (AID 1918980); further: nearly all actives have a fitted effect of over 45% in size
# How it was run: as §1
# [4] = Quantitative High-Throughput drug screen in 47 multiple myeloma cell lines against the NCATS MIPE library collection: MM1R_ATCC cell viability assay (AID 1918981); further: nearly all actives have a fitted effect of over 35% in size
# How it was run: as §1
# [5] = Quantitative High-Throughput drug screen in 47 multiple myeloma cell lines against the NCATS MIPE library collection: KMS28PE_JCRB cell viability assay (AID 1918983); further: nearly all actives have a fitted effect of over 35% in size
# How it was run: as §1
# [6] = Quantitative High-Throughput drug screen in 47 multiple myeloma cell lines against the NCATS MIPE library collection: L363_DSMZ cell viability assay (AID 1918984); settings: L363 myeloma viability, CellTiter-Glo ATP luminescence, 48 h; viability (% of control): at 45.8 µM (top of the series); further: nearly all actives have a fitted effect of over 40% in size
# How it was run: as §1
# [7] = Quantitative High-Throughput drug screen in 47 multiple myeloma cell lines against the NCATS MIPE library collection: KMS34_JCRB cell viability assay (AID 1918985); further: nearly all actives have a fitted effect of over 40% in size
# How it was run: as §1
# [8] = Quantitative High-Throughput drug screen in 47 multiple myeloma cell lines against the NCATS MIPE library collection: OCIMY5_PLB cell viability assay (AID 1918988); further: nearly all actives have a fitted effect of over 65% in size
# How it was run: as §1
# [9] = Quantitative High-Throughput drug screen in 47 multiple myeloma cell lines against the NCATS MIPE library collection: OPM1_PLB cell viability assay (AID 1918989); further: nearly all actives have a fitted effect of over 40% in size
# How it was run: as §1
# [10] = Quantitative High-Throughput drug screen in 47 multiple myeloma cell lines against the NCATS MIPE library collection: XG6_PLB cell viability assay (AID 1919865); further: nearly all actives have a fitted effect of over 40% in size
# How it was run: as §1
# [11] = Quantitative High-Throughput drug screen in 47 multiple myeloma cell lines against the NCATS MIPE library collection: MOLP8_DSMZ cell viability assay (AID 1918977); further: nearly all actives have a fitted effect of over 45% in size
# How it was run: as §1
# [12] = Quantitative High-Throughput drug screen in 47 multiple myeloma cell lines against the NCATS MIPE library collection: NCIH929_DSMZ cell viability assay (AID 1918978); further: nearly all actives have a fitted effect of over 35% in size
# How it was run: as §1
# [13] = Quantitative High-Throughput drug screen in 47 multiple myeloma cell lines against the NCATS MIPE library collection: OCIMY1_PLB cell viability assay (AID 1918979); further: nearly all actives have a fitted effect of over 35% in size
# How it was run: as §1
# [14] = Quantitative High-Throughput drug screen in 47 multiple myeloma cell lines against the NCATS MIPE library collection: LP1_DSMZ cell viability assay (AID 1918982); further: nearly all actives have a fitted effect of over 35% in size
# How it was run: as §1
# [15] = Quantitative High-Throughput drug screen in 47 multiple myeloma cell lines against the NCATS MIPE library collection: OCIMY7_PLB cell viability assay (AID 1918987); settings: OCI-MY7 myeloma viability, CellTiter-Glo ATP, 48 h; viability (% of DMSO): at 45.8 µM (top of the series); further: nearly all actives have a fitted effect of over 65% in size
# How it was run: as §1
# [16] = Quantitative High-Throughput drug screen in 47 multiple myeloma cell lines against the NCATS MIPE library collection: U266_ATCC cell viability assay (AID 1919864); further: nearly all actives have a fitted effect of over 35% in size
# How it was run: as §1
# [17] = Quantitative High-Throughput drug screen in 47 multiple myeloma cell lines against the NCATS MIPE library collection: KMS20_JCRB cell viability assay (AID 1918973); further: nearly all actives have a fitted effect of over 45% in size
# How it was run: (§2)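 Steps: seed 500 cells per well; pin-transfer MIPE 4.0 library; incubate 48 h at 37C, 5% CO2, humidified; add CellTiter-Glo, 5 min room temperature; read luminescence.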
# [18] = Quantitative High-Throughput drug screen in 47 multiple myeloma cell lines against the NCATS MIPE library collection: SKMM1_PLB cell viability assay (AID 1919863); settings: SKMM1 myeloma viability, CellTiter-Glo ATP, 48 h; viability: hits give low values; further: nearly all actives have a fitted effect of over 35% in size
# How it was run: as §1
# [19] = Quantitative High-Throughput drug screen in 47 multiple myeloma cell lines against the NCATS MIPE library collection: KMS21BM_JCRB cell viability assay (AID 1918974); settings: ATP luminescence, 48 h; viability: at 45.8 µM (top of the series)
# How it was run: as §2
# Potency means the concentration at half of the fitted maximal effect.
smiles,measurement,setting,value
O=C1C(c2c(O)[nH]c3ccccc23)=Nc2ccccc21,Potency,[1],2.96 µM (active)
same,Potency,[2],2.09 µM (active)
same,Potency,[3],0.118 µM (active)
same,Potency,[4],1.48 µM (active)
same,Potency,[5],9.35 µM (active)
same,Potency,[6],inactive
same,Potency,[7],7.43 µM (active)
same,Potency,[8],1.32 µM (active)
same,Potency,[9],inactive
same,Potency,[10],0.296 µM (active)
CN1CCN(c2ncc(-c3cc(Cl)cc(Cl)c3Cl)c(N)n2)CC1,Potency,[1],inactive
same,Potency,[11],inactive
same,Potency,[12],23.5 µM (active)
same,Potency,[13],inactive
same,Potency,[3],11.8 µM (active)
same,Potency,[4],inactive
same,Potency,[14],inactive
same,Potency,[6],18.7 µM (active)
same,Potency,[7],inactive
same,Potency,[15],33.2 µM (active)
same,Potency,[8],inactive
same,Potency,[9],inactive
same,Potency,[16],26.4 µM (active)
same,Potency,[10],7.43 µM (active)
Cc1nc(C(=O)NCC(=O)O)c(O)c2ccc(Oc3ccccc3)cc12,Potency,[1],inactive
same,Potency,[2],0.0053 µM (active)
same,Potency,[12],inactive
same,Potency,[14],inactive
same,Potency,[5],inactive
same,Potency,[6],inactive
same,Potency,[15],inactive
same,Potency,[8],inactive
same,Potency,[9],inactive
CCN1CCN(c2ccc(Nc3cc(N(C)C(=O)Nc4c(Cl)c(OC)cc(OC)c4Cl)ncn3)cc2)CC1,Potency,[17],2.09 µM (active)
same,Potency,[12],inactive
same,Potency,[13],inactive
same,Potency,[8],13.2 µM (active)
same,Potency,[9],0.0235 µM (active)
same,Potency,[16],inactive
same,Potency,[10],6.62 µM (active)
COc1cc2nccc(Oc3ccc(NC(=O)Nc4cc(C)on4)c(Cl)c3)c2cc1OC,Potency,[1],16.6 µM (active)
same,Potency,[2],23.5 µM (active)
same,Potency,[3],6.62 µM (active)
same,Potency,[7],4.18 µM (active)
same,Potency,[8],16.6 µM (active)
same,Potency,[9],20.9 µM (active)
same,Potency,[16],20.9 µM (active)
same,Potency,[10],0.118 µM (active)
CC1(COc2ccc3c(c2)ncn3-c2ccc3cccc(N4CCC(N)CC4)c3n2)COC1,Potency,[1],14.8 µM (active)
same,Potency,[2],1.48 µM (active)
same,Potency,[13],1.48 µM (active)
same,Potency,[4],0.526 µM (active)
same,Potency,[14],1.18 µM (active)
same,Potency,[5],0.59 µM (active)
same,Potency,[7],1.05 µM (active)
same,Potency,[15],0.059 µM (active)
same,Potency,[9],0.0235 µM (active)
same,Potency,[18],16.6 µM (active)
same,Potency,[16],0.059 µM (active)
CO[C@H]1O[C@@H]2O[C@@]3(C)CC[C@@H]4[C@@H](C)CC[C@@H]([C@H]1C)[C@@]24OO3,Potency,[1],inactive
same,Potency,[2],3.72 µM (active)
same,Potency,[12],0.833 µM (active)
same,Potency,[13],inactive
same,Potency,[3],inactive
same,Potency,[4],10.5 µM (active)
same,Potency,[5],4.18 µM (active)
same,Potency,[15],0.743 µM (active)
same,Potency,[9],6.62 µM (active)
same,Potency,[10],2.64 µM (active)
Cc1ccc(C(=O)N(CCCN)[C@@H](c2oc3cc(Cl)ccc3c(=O)c2Cc2ccccc2)C(C)C)cc1,Potency,[1],26.4 µM (active)
same,Potency,[2],23.5 µM (active)
same,Potency,[12],8.33 µM (active)
same,Potency,[7],inactive
same,Potency,[8],inactive
Cc1cc(-c2ncc(CC(=O)Nc3ccc(-c4cnccn4)cn3)cc2C)ccn1,Potency,[19],18.7 µM (active)
same,Potency,[2],16.6 µM (active)
same,Potency,[12],20.9 µM (active)
same,Potency,[13],inactive
same,Potency,[3],18.7 µM (active)
same,Potency,[5],16.6 µM (active)
same,Potency,[6],14.8 µM (active)
same,Potency,[8],11.8 µM (active)
same,Potency,[9],8.33 µM (active)
same,viability,[18],117%
same,Potency,[16],20.9 µM (active)
same,Potency,[10],14.8 µM (active)
CCC[C@H](Nc1nc(-c2ccc(NC(=O)NCC)c(OC)c2)ncc1C)c1cccnc1,Potency,[1],0.0209 µM (active)
same,Potency,[2],0.0209 µM (active)
same,Potency,[11],0.0662 µM (active)
same,Potency,[12],0.0074 µM (active)
same,Potency,[3],0.0209 µM (active)
same,Potency,[4],0.0187 µM (active)
same,Potency,[14],0.0187 µM (active)
same,Potency,[5],0.0148 µM (active)
same,Potency,[7],0.0059 µM (active)
same,Potency,[8],0.0166 µM (active)
same,Potency,[9],0.001 µM (active)
same,Potency,[18],0.003 µM (active)
CCN(CCO)CCCOc1ccc2c(Nc3cc(CC(=O)Nc4cccc(F)c4)[nH]n3)ncnc2c1,Potency,[17],inactive
same,Potency,[11],inactive
same,Potency,[12],inactive
same,Potency,[13],inactive
same,Potency,[3],inactive
same,Potency,[14],inactive
same,Potency,[5],inactive
same,Potency,[6],inactive
same,Potency,[7],inactive
same,Potency,[15],1.05 µM (active)
same,Potency,[8],0.264 µM (active)
same,Potency,[9],inactive
same,viability,[18],116%
same,Potency,[16],inactive
same,Potency,[10],16.6 µM (active)
FC(F)(F)c1ccc(C=Cc2nc(COc3ccc(CCCCn4ccnn4)cc3)co2)cc1,Potency,[1],0.0019 µM (active)
same,Potency,[12],0.0235 µM (active)
same,Potency,[5],0.132 µM (active)
same,Potency,[6],0.001 µM (active)
same,Potency,[15],0.132 µM (active)
same,Potency,[8],0.0166 µM (active)
same,Potency,[9],0.187 µM (active)
C[C@@H](O)[C@H]1C(=O)N2C(C(=O)OCOC(=O)C(C)(C)C)=C(SC3CN(C4=NCCS4)C3)[C@H](C)[C@H]12,Potency,[1],inactive
same,Potency,[11],inactive
same,Potency,[12],inactive
same,Potency,[4],16.6 µM (active)
same,Potency,[14],inactive
same,Potency,[5],inactive
same,Potency,[9],inactive
same,viability,[18],111%
Cn1cnc(-c2cc3nccc(Oc4ccc(NC(=S)NC(=O)Cc5ccccc5)cc4F)c3s2)c1,Potency,[17],13.2 µM (active)
same,Potency,[13],inactive
same,Potency,[14],16.6 µM (active)
same,Potency,[9],18.7 µM (active)
CN1CCc2c(n(Cc3ccc(C(=O)NO)cc3)c3ccccc23)C1,Potency,[1],14.8 µM (active)
same,Potency,[2],14.8 µM (active)
same,Potency,[11],18.7 µM (active)
same,Potency,[12],16.6 µM (active)
same,Potency,[13],18.7 µM (active)
same,Potency,[3],16.6 µM (active)
same,Potency,[4],18.7 µM (active)
same,Potency,[5],14.8 µM (active)
same,Potency,[7],16.6 µM (active)
same,Potency,[15],4.18 µM (active)
same,Potency,[8],16.6 µM (active)
same,Potency,[9],16.6 µM (active)
same,Potency,[18],5.9 µM (active)
same,Potency,[16],26.4 µM (active)
same,Potency,[10],14.8 µM (active)
